The term AC50 denotes the concentration giving half of the maximal activity seen.

Assay [1] in a line: ACEA_ER_80hr: ACEA Biosciences xCELLigence Real-Time Cell Analysis on Estrogen Receptor Agonism for Proliferation (AID 2282667; active means hit-call score of the fitted dose curve at least 0.9, where 1 is the maximum). As to conditions: T47D proliferation, impedance (xCELLigence), 80 h. The gist of the method:
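Impedance readout (RT-CES) of T47D proliferation at 80 h post-dose; gain of signal vs DMSO baseline. Compounds: 8 conc, 1:4 serial, top 100 uM final, ≤0.5% DMSO; biological duplicate.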

The target in assay [2] is CCAAT/enhancer-binding protein beta (Homo sapiens) (UniProt P17676). The assay is described as follows: ATG_C_EBP_CIS: Attagene CIS-FACTORIAL HepG2 Assay for human CCAAT/Enhancer Binding Protein (C/EBP) beta (AID 2282927). Conditions: HepG2 Attagene cis-factorial transcription factor reporter; actives raise or lower the signal. The gist of the method: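 Following a 24 h incubation with test chemical, transfected HepG2 cells yielded RNA whose reporter transcripts were quantified by RT-PCR and fluorescent capillary electrophoresis, with DMSO serving as baseline for bidirectional fitting.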

Assay [3] can be described thus: ATG_CMV_CIS: Attagene CIS-FACTORIAL HepG2 Assay for human CMV (Internal Marker) (AID 2282928).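 Further: endpoint acts as a background internal control marker rather than a target.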 Conditions: HepG2 CMV promoter reporter, transcription factor profiling; actives raise or lower the signal. The gist of the method:
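CMV internal-marker background readout in transiently transfected HepG2 cells bearing cis-regulated reporter units. Reporter mRNA is measured 24 h after dosing by RT-PCR and capillary electrophoresis, with bidirectional fitting against DMSO.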

A short description of assay [4]: ATG_DR4_LXR_CIS: Attagene CIS-FACTORIAL HepG2 Assay for human Liver X Receptor (LXR), DR4 submotif (AID 2282929). As to conditions: HepG2 Attagene DR4 cis-reporter, mRNA transcription; actives raise or lower the signal. The method in brief:
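Fluorescence intensity of labelled reporter cDNA fragments, separated by capillary electrophoresis, gives the signal. HepG2 cells bearing cis-regulated reporter constructs were treated 24 h; activity fitted bidirectionally relative to DMSO negative control.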

Assay [5] addresses Aryl hydrocarbon receptor (Homo sapiens) (UniProt P35869). The assay is described as follows: ATG_Ahr_CIS: Attagene CIS-FACTORIAL HepG2 Assay for human Aryl Hydrocarbon Receptor (Ahr) (AID 2282930). Conditions: HepG2 AhR cis-factorial reporter transcription; actives raise or lower the signal. The gist of the method: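 Values derive from bidirectional fitting against DMSO negative control. Underlying signal: cis-element reporter mRNA in transiently transfected HepG2, harvested 24 h post-dose and measured by RT-PCR plus capillary electrophoresis.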

Assay [6] can be described thus: ATG_AP_1_CIS: Attagene CIS-FACTORIAL HepG2 Assay for human Activator Protein 1 (AP-1) (AID 2282931). Conditions: HepG2 Attagene cis-factorial AP-1 reporter mRNA; actives raise or lower the signal. The method in brief: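 Multiplexed HepG2 reporter assay, 24 h dosing. mRNA induction detected by RT-PCR plus capillary electrophoresis. Activity fitted in both directions against DMSO.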

Assay [7] is described as follows: ATG_AP_2_CIS: Attagene CIS-FACTORIAL HepG2 Assay for human Activator Protein 2 (AP-2) (AID 2282932). As to conditions: HepG2 AP-2 cis-reporter, Attagene transcription factor profiling; actives raise or lower the signal. The method in brief: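 HepG2 cells were transiently transfected with multiple cis-promoter reporter transcription units and dosed for 24 h. Reporter mRNA was measured by RT-PCR with capillary electrophoresis fluorescence; bidirectional fits relative to DMSO baseline.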

Assay [8] in a line: ATG_BRE_CIS: Attagene CIS-FACTORIAL HepG2 Assay for human Bone Morphogenetic Protein (BMP) Response Element (BRE) (AID 2282933). As to conditions: HepG2 BMP response element reporter, Attagene transcription factor profiling; actives raise or lower the signal. The method in brief:
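Fluorescence-labelled reporter cDNA fragments, separated by capillary electrophoresis, gave the signal for this component of a 52-readout multiplex. HepG2 cells were transfected, exposed to chemicals for 24 h, and compared with DMSO using bidirectional fitting.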

For assay [9], the target named is Retinoic acid receptor alpha (Homo sapiens) (UniProt P10276). Put plainly: ATG_DR5_RAR_CIS: Attagene CIS-FACTORIAL HepG2 Assay for human Retinoic Acid Receptor Alpha (RARE), DR5 submotif (AID 2282934). As to conditions: HepG2 Attagene cis-factorial RARE DR5 reporter, mRNA; actives raise or lower the signal. The method in brief:
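Endpoint fitted in both directions relative to DMSO as negative control. It reflects DR5 cis-element reporter mRNA induction in transiently transfected HepG2 cells, measured 24 h after dosing through RT-PCR and fluorescent capillary electrophoresis.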

In assay [10] the target is Transcription factor E2F1 (Homo sapiens) (UniProt Q01094). Put plainly: ATG_E2F_CIS: Attagene CIS-FACTORIAL HepG2 Assay for human E2F Transcription Factor 1 (AID 2282935). Conditions: HepG2 Attagene cis-reporter, E2F reporter RNA transcripts; actives raise or lower the signal. The method in brief: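 HepG2 cells transiently transfected with multiplexed cis-element reporter units, dosed for 24 h. Reporter mRNA measured by RT-PCR, 6-FAM primer-extension labeling, HpaI digestion and capillary electrophoresis; bidirectional fit versus DMSO baseline.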

Assay [11] can be described thus: ATG_E_Box_CIS: Attagene CIS-FACTORIAL HepG2 Assay for human Enhancer Box (E-box) (AID 2282936). Conditions: HepG2 E-box cis-reporter transcription, actives raise or lower the signal. The gist of the method: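 HepG2 cells transiently transfected with multiplexed cis-element reporter units sensing endogenous transcription factor activity; 24 h compound exposure. Reporter mRNA measured by RT-PCR, 6-FAM primer extension, HpaI digestion and capillary electrophoresis; bidirectional fit versus DMSO.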

Assay [12] is described as follows: ATG_M_61_CIS: Attagene CIS-FACTORIAL HepG2 Assay for M61 Transcription Factor (Internal Marker) (AID 2282937). Conditions: HepG2 Attagene CIS-FACTORIAL M61 internal marker reporter; actives raise or lower the signal. The gist of the method:
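Endogenous transcription factor activity in HepG2 is read through transiently transfected cis-element reporter units. After 24 h dosing, RNA undergoes reverse transcription, PCR and primer extension with 6-FAM before capillary electrophoresis; DMSO-referenced bidirectional fit.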

The nature of assay [13]: ATG_EGR_CIS: Attagene CIS-FACTORIAL HepG2 Assay for human Early Growth Response 1 (EGR1) (AID 2282938). Conditions: HepG2 Attagene CIS-FACTORIAL EGR reporter mRNA; actives raise or lower the signal. The gist of the method: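 Activity is taken as induction or loss of reporter mRNA versus DMSO, fitted bidirectionally. Transcripts from cis-regulated reporter units in transiently transfected HepG2 were measured after 24 h by RT-PCR with capillary electrophoresis.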

A short description of assay [14]: ATG_M_19_CIS: Attagene CIS-FACTORIAL HepG2 Assay for M19 Transcription Factor (Internal Marker) (AID 2282939). As to conditions: HepG2 Attagene CIS-FACTORIAL M19 internal marker reporter; actives raise or lower the signal. The gist of the method: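 HepG2, MRTU transient transfection, 24 h dosing. Total RNA → RT-PCR → 6-FAM primer extension → HpaI digest → CE fluorescence. Bidirectional curve fit, DMSO negative control.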

Assay [15] can be described thus: ATG_ERE_CIS: Attagene CIS-FACTORIAL HepG2 Assay for Estrogen Response Element (ERE) (AID 2282940). Conditions: HepG2 ERE cis-reporter, Attagene RNA transcript; actives raise or lower the signal. The method in brief:
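After a 24 h chemical treatment, RNA from reporter-transfected HepG2 cells is reverse-transcribed, PCR-amplified and fluorescently labelled. Fragments separated by capillary electrophoresis give reporter signal; DMSO serves as negative control.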

A short description of assay [16]: ATG_Ets_CIS: Attagene CIS-FACTORIAL HepG2 Assay for human Erythroblast Transformation Specific (ETS) (AID 2282941). Conditions: HepG2 ETS cis-reporter transcription, actives raise or lower the signal. The gist of the method:
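HepG2 cells transfected with multiple cis-regulated reporter units measuring endogenous ETS-driven transcription, 24 h after dosing. Reporter mRNA quantified by RT-PCR with capillary electrophoresis; bidirectional fit relative to DMSO.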

For assay [17], the target named is Hepatocyte nuclear factor 3-beta (Homo sapiens) (UniProt Q9Y261). Put plainly: ATG_FoxA2_CIS: Attagene CIS-FACTORIAL HepG2 Assay for human Forkhead box A2 (FOXA2) (AID 2282942). As to conditions: HepG2 cis-reporter transcription factor activity, 24 h; actives raise or lower the signal. The method in brief: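 Reporter transcript induction is measured by fluorescence after capillary electrophoresis of RT-PCR products from HepG2 cells exposed 24 h. Cis-regulated reporter units report endogenous factor activity; curves fitted both directions against DMSO.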

Assay [18] is described as follows: ATG_FoxO_CIS: Attagene CIS-FACTORIAL HepG2 Assay for human Forkhead box O (FoxO) (AID 2282943). Conditions: HepG2 Attagene cis-reporter, FoxO element, mRNA; actives raise or lower the signal. The method in brief:
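Values reflect reporter mRNA induction or loss in HepG2 cells 24 h post-dosing, fitted bidirectionally with DMSO as negative control and baseline. Detection used RT-PCR and fluorescence capillary electrophoresis.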

Assay [19] is described as follows: ATG_GATA_CIS: Attagene CIS-FACTORIAL HepG2 Assay for human GATA Binding Protein (AID 2282944). Conditions: HepG2 GATA cis-element reporter, Attagene multiplex mRNA; actives raise or lower the signal. The gist of the method:
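Cells: HepG2, transiently transfected with cis-regulated reporter transcription units. Exposure: 24 h. Detection: RT-PCR plus capillary electrophoresis of FAM-labeled fragments. Analysis: bidirectional, DMSO as baseline.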

Molecules are shown by their SMILES. Results filed as inconclusive are left out. Active and inactive are the calls of the source. How the source made its calls, unless noted: active means hit-call score of the fitted dose curve at least 0.9, where 1 is the maximum; inactive means score below 0.9.

Retinoic acid receptor alpha (Homo sapiens), sequence (P10276 whole entry, looked up): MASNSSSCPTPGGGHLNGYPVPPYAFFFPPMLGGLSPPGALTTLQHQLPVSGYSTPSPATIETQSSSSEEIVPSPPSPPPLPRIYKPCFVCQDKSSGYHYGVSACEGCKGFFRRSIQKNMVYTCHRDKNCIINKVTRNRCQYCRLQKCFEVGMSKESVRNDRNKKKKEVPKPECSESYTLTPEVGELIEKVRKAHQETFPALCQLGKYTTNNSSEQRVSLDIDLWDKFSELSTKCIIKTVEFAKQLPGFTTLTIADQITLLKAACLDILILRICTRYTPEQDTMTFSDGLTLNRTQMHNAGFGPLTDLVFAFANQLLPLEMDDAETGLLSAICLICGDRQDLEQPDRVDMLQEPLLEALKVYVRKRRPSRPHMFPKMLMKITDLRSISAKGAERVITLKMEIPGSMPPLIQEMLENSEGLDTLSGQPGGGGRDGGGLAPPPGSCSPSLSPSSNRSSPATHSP
Transcription factor E2F1 (Homo sapiens), sequence (Q01094 whole entry, looked up): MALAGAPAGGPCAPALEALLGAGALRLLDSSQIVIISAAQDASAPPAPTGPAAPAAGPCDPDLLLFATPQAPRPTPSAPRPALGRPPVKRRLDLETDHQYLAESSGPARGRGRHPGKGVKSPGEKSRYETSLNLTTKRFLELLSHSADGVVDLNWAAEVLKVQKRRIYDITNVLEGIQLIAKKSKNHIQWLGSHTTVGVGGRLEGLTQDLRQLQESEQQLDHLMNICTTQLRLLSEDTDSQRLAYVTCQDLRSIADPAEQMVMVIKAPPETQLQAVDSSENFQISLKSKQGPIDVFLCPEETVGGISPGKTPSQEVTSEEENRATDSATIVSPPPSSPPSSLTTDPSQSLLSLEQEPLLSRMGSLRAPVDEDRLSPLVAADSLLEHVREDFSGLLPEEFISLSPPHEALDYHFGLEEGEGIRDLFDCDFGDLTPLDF
Hepatocyte nuclear factor 3-beta (Homo sapiens), sequence (Q9Y261 whole entry, looked up): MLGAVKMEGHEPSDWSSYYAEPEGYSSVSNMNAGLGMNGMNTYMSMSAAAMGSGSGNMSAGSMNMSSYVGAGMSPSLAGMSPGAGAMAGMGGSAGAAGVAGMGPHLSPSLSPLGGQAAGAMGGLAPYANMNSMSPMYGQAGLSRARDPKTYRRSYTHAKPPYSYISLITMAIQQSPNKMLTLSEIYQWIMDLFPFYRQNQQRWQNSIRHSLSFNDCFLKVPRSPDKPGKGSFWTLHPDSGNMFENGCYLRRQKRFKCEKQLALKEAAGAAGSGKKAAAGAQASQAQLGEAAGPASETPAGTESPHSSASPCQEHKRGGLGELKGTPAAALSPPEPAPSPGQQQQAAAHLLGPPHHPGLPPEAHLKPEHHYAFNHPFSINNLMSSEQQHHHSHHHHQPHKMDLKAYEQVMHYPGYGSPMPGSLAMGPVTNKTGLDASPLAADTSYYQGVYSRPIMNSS
Aryl hydrocarbon receptor (Homo sapiens), sequence (P35869 whole entry, looked up): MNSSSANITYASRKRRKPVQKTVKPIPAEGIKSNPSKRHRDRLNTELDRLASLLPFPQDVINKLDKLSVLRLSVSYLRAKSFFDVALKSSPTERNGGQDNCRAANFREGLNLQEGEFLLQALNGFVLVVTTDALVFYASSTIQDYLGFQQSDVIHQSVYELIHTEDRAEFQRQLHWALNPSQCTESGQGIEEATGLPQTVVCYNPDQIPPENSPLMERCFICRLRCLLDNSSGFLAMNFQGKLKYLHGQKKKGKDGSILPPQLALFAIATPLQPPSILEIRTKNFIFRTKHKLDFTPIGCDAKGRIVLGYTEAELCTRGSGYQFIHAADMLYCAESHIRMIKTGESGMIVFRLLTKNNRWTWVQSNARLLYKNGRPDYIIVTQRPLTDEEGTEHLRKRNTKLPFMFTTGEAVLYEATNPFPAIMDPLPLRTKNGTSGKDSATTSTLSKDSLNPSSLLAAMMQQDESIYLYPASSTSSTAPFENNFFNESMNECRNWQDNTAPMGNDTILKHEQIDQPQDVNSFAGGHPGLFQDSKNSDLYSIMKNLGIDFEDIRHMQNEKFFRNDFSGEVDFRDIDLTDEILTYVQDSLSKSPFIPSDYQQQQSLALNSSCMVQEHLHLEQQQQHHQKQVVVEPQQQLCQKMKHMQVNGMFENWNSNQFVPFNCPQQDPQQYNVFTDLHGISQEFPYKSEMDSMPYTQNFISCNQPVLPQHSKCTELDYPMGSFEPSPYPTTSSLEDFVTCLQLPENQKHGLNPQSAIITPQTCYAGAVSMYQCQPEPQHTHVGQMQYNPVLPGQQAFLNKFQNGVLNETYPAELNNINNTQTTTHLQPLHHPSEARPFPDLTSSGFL
CCAAT/enhancer-binding protein beta (Homo sapiens), sequence (P17676 whole entry, looked up): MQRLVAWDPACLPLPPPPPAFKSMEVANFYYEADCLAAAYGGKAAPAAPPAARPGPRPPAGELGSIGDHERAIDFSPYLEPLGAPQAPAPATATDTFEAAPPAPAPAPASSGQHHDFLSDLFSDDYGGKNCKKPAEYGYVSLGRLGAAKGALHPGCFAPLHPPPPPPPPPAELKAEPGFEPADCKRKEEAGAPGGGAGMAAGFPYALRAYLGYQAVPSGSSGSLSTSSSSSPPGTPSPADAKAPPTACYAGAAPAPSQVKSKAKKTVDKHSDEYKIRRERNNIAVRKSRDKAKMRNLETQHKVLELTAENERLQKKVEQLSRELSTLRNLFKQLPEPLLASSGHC

Regarding `CCC1(C)C(=O)N(Cl)C(=O)N1Cl` (stereo not given), the compound was classed as inactive in [1], in [3], in [4], in [5], in assay [7] and in [8]. Moreover, the compound was called inactive in assay [9], in assay [10], in assay [11], in assay [12], in assay [14] and in assay [15]. Also, the outcome in assay [16], in assay [17] and in assay [19] was inactive. Besides, the AC50 in assay [2] was 38.9 µM (active); in assay [6], 67.4 µM (active); in [13], 34.5 µM (active); in [18], 29.8 µM (active).
Turning to `Oc1ccc(-c2ccccc2)c(Cl)c1`, the AC50 in [1] is 10.5 µM (active); in assay [3], 43.1 µM (active); in assay [6], 60.2 µM (active); in assay [13], 53.9 µM (active); in [15], 9.09 µM (active). Also, the result in assay [2], in assay [4], in assay [5], in assay [7], in assay [9] and in assay [10] was inactive. The result in assay [11], in [12], in [14], in [16], in assay [17] and in [19] was inactive.
With `O=C(O)C1CCC(C(=O)O)CC1` (stereo not given), the call in assay [1], in [2], in [3], in assay [4], in assay [5] and in assay [7] was inactive. Further, the compound was classed as inactive in [8], in assay [9], in [10], in [11], in assay [12] and in assay [13]. For the same compound, the compound was classed as inactive in [14], in assay [15], in [16], in [17], in [18] and in assay [19].
For the compound `CC1OC(=O)C(C)OC1=O` (stereo not given), in assay [1], the AC50 is 0.169 µM (active). Also, the outcome in assay [2], in assay [3], in assay [4], in [5], in assay [6] and in [7] was inactive. In addition, the compound was called inactive in assay [8], in [9], in assay [10], in assay [11], in assay [12] and in [13]. For the same compound, the call in [14], in assay [16], in assay [17], in assay [18] and in assay [19] was inactive.
For the compound `CC(=O)OC1CCCCC1C(C)(C)C` (stereo not given), the result in assay [1], in assay [2], in [3], in assay [4], in assay [5] and in [6] was inactive. For the same compound, the outcome in assay [7], in assay [8], in [9], in assay [10], in assay [11] and in assay [12] was inactive. Further, the compound was called inactive in assay [13], in assay [14], in assay [16], in assay [17], in [18] and in assay [19].

For the origin of these results see PubChem BioAssay (EPA / NIEHS).
